# Measurements taken from PubChem BioAssay (NCI).
# About 83,000 compounds went through this panel and 20% of them were active in at least one assay; those are over-represented in the sample as a whole.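 Compound tested at a single concentration for 48 hours in 96-well plates; a percent growth value below 10 was scored as active.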 Values without a mark were called inactive. Active and inactive are the calls of the source.
# Test system: COLO 205 colon
# Assay: NCI-60 one-dose screen, 48 h (100 = growth as untreated, 0 = no growth, -100 = all killed)
# Settings: 10 µM unless noted
row,Structure (SMILES),growth
1,COc1cc2oc(-c3cccc(NC(=O)c4cc(N)ccc4Cl)c3)cc(=O)c2c(OC)c1OC,117%
2,CC(C)(C)n1cc(-c2ccnc(NCCCNS(=O)(=O)c3cccc(F)c3)n2)c(-c2ccc(Cl)c(O)c2)n1,114%
3,COc1cccc2cc(-c3cc4ccccc4[nH]3)/c(=N\NC(=O)c3ccc(Cl)cc3)oc12,62.1%
4,Nc1nc(Nc2ccccc2SSc2ccccc2Nc2nc(N)nc(-c3ccc4ccccc4c3)n2)nc(-c2ccc3ccccc3c2)n1,106%
5,O=C(CN1CCN(c2cc(=O)n(-c3ccccc3)c3ccccc23)CC1)Nc1nc(-c2ccccc2)cs1,60.1%
6,CC(Nc1c(C#N)cnc2ccc(-c3cnc(N)nc3)cc12)c1ccccc1 (configuration not stated),24%
7,CC(=O)Nc1cccc(Nc2nc(N[C@H](C)c3ccccc3)c3ccccc3n2)c1,44.1%
8,CNC1CCc2c(sc(NC(=O)c3ccc(C(C)(C)C)cc3)c2C(N)=O)C1 (configuration not stated),-47.1% (active)
9,COc1cc(OC)cc(C(=O)Nc2cccc(C#Cc3cccc4[nH]nc(N)c34)c2)c1,6.38% (active)
10,COc1c(N2CC3CCCNC3C2)c(F)cc2c(=O)c(C(=O)N/N=C/c3ccccc3)cn(C3CC3)c12 (configuration not stated),97.5%
11,COc1ccccc1-n1cc(C#N)c(N)c1C(=O)c1ccc(Br)cc1,76.5%
12,Nc1nc(-c2cccc([N+](=O)[O-])c2)c(N=Nc2ccccc2)s1,63.1%
13,CCCCCCCn1cc2c(NCCc3ccccc3)ncnc2n1,129%
14,COc1ccc(-c2nc3cc(Cl)c(Cl)cc3n2CC(=O)N=Nc2c(O)[nH]c3ccc(OC)cc23)cc1,31.9%
15,CN1CCN(Cc2ccc(NC(=O)c3cncc(C#Cc4cnn5cccnc45)c3)cc2C(F)(F)F)CC1,-56.6% (active)
16,Cc1cc(C)c(N2C(=O)CC(Nc3ccc(Cl)cc3Cl)C2=O)c(C)c1 (configuration not stated),124%
17,CC(=O)Nc1cccc(Nc2nc(N[C@@H](C)c3ccccc3)c3ccccc3n2)c1,-12.3% (active)

row,Structure (SMILES),growth
1,COc1cc(-c2nn(C(C)(C)C)cc2-c2ccnc(NCCCNS(=O)(=O)c3cccc(F)c3)n2)ccc1Cl,91.5%
2,NC(=O)c1cccc(-n2ccc3cc(NC(=O)Nc4ccc(N5CCOCC5)c(C(F)(F)F)c4)ccc32)n1,-48.3% (active)
3,O=S(=O)(Nc1cccc2ccccc12)c1ccc(-c2cnc(C3CC3)o2)cc1,9.76% (active)
4,CCOC(=O)c1c(N)c(C#N)cn1-c1cc(OC)c(OC)c(OC)c1,122%
5,COc1ccc([C@H]2c3[nH]c4ccccc4c3C[C@H]3C(=O)N(C4CCN(Cc5c(Cl)cccc5Cl)CC4)CC(=O)N23)c(OC)c1,109%
6,COc1cc2c(cc1OC)C(Sc1ccc(C)cc1)c1c(nc(N)c(C#N)c1N)O2 (configuration not stated),-28.5% (active)
7,C[C@@H](Nc1c(C#N)cnc2ccc(-c3cnc(Cl)c(NS(C)(=O)=O)c3)cc12)c1ccccc1,16.5%
8,Cc1ccc(NC(=O)N[C@@H](Cc2cc(F)cc(F)c2)C(=O)NC2C(=O)N3C[C@H](O)C[C@H]3C(=O)N3CCCC[C@H]3C(=O)N[C@@H](CO)C(=O)N3C[C@H](C)C[C@H]3C(=O)O[C@H]2C)c(F)c1 (some centres not stated),-11.9% (active)
9,CCO/C=N/C1=C(C#N)C(c2ccc(F)cc2)c2sc3c(C)cccc3c2O1 (configuration not stated),15.5%
10,c1cn2c(ccc3nc(-c4cn[nH]c4)c4c(c32)CCCC4)n1,95.5%
11,Cn1ccnc1C(=O)/C=C/c1ccc(NC(=O)c2c(F)c(F)c(F)c(F)c2F)cc1,124%
12,Cc1noc(C)c1CSc1nc2ccccc2n1-c1ccccc1,105%
13,CC(C)(C)CC(C)(C)n1nnnc1C(Nc1nccs1)c1cc2cccc3ccc4cccc1c4c32 (configuration not stated),114%
14,COc1ccc(/C(N)=N/C(N)=N/c2nc3ccccc3s2)cc1,103%
15,COc1ccc(-c2nn(-c3ccc(S(C)(=O)=O)cc3)cc2/C=N/O)cc1,119%
16,CCOc1cccc(-c2nc3sccn3c2-c2ccnc(S(C)(=O)=O)n2)c1,99.9%

# Test system: DU-145 prostate
# Assay: as above
# Settings: 10 µM unless noted
row,Structure (SMILES),growth
1,COc1cc2oc(-c3cccc(NC(=O)c4cc(N)ccc4Cl)c3)cc(=O)c2c(OC)c1OC,99.7%
2,CC(C)(C)n1cc(-c2ccnc(NCCCNS(=O)(=O)c3cccc(F)c3)n2)c(-c2ccc(Cl)c(O)c2)n1,94.4%
3,COc1cccc2cc(-c3cc4ccccc4[nH]3)/c(=N\NC(=O)c3ccc(Cl)cc3)oc12,48.3%
4,Nc1nc(Nc2ccccc2SSc2ccccc2Nc2nc(N)nc(-c3ccc4ccccc4c3)n2)nc(-c2ccc3ccccc3c2)n1,60.7%
5,O=C(CN1CCN(c2cc(=O)n(-c3ccccc3)c3ccccc23)CC1)Nc1nc(-c2ccccc2)cs1,72.7%
6,CC(Nc1c(C#N)cnc2ccc(-c3cnc(N)nc3)cc12)c1ccccc1 (configuration not stated),17.3%
7,CC(=O)Nc1cccc(Nc2nc(N[C@H](C)c3ccccc3)c3ccccc3n2)c1,65%
8,CNC1CCc2c(sc(NC(=O)c3ccc(C(C)(C)C)cc3)c2C(N)=O)C1 (configuration not stated),44.7%
9,COc1cc(OC)cc(C(=O)Nc2cccc(C#Cc3cccc4[nH]nc(N)c34)c2)c1,28.6%
10,COc1c(N2CC3CCCNC3C2)c(F)cc2c(=O)c(C(=O)N/N=C/c3ccccc3)cn(C3CC3)c12 (configuration not stated),104%
11,COc1ccccc1-n1cc(C#N)c(N)c1C(=O)c1ccc(Br)cc1,97.3%
12,Nc1nc(-c2cccc([N+](=O)[O-])c2)c(N=Nc2ccccc2)s1,69.5%
13,COc1ccc(-c2nc3ccc(-c4nnc(SCC(=O)Nc5ccc(C(=O)/C=C/c6ccc(Cl)cc6)cc5)o4)cc3[nH]2)cc1,104%
14,CCCCCCCn1cc2c(NCCc3ccccc3)ncnc2n1,102%
15,COc1ccc(-c2nc3cc(Cl)c(Cl)cc3n2CC(=O)N=Nc2c(O)[nH]c3ccc(OC)cc23)cc1,5.81% (active)
16,CN1CCN(Cc2ccc(NC(=O)c3cncc(C#Cc4cnn5cccnc45)c3)cc2C(F)(F)F)CC1,6.94% (active)
17,Cc1cc(C)c(N2C(=O)CC(Nc3ccc(Cl)cc3Cl)C2=O)c(C)c1 (configuration not stated),110%
18,CC(=O)Nc1cccc(Nc2nc(N[C@@H](C)c3ccccc3)c3ccccc3n2)c1,11.4%
19,COc1cc(-c2nn(C(C)(C)C)cc2-c2ccnc(NCCCNS(=O)(=O)c3cccc(F)c3)n2)ccc1Cl,69.3%
20,NC(=O)c1cccc(-n2ccc3cc(NC(=O)Nc4ccc(N5CCOCC5)c(C(F)(F)F)c4)ccc32)n1,13.2%

row,Structure (SMILES),growth
1,O=S(=O)(Nc1cccc2ccccc12)c1ccc(-c2cnc(C3CC3)o2)cc1,15.3%
2,CCOC(=O)c1c(N)c(C#N)cn1-c1cc(OC)c(OC)c(OC)c1,110%
3,COc1ccc([C@H]2c3[nH]c4ccccc4c3C[C@H]3C(=O)N(C4CCN(Cc5c(Cl)cccc5Cl)CC4)CC(=O)N23)c(OC)c1,110%
4,COc1ccc2c(c1)c(-c1cc(N)n3nc(-c4cn(C)c5ccc(OC)cc45)cc3n1)cn2C,93.1%
5,COc1cc2c(cc1OC)C(Sc1ccc(C)cc1)c1c(nc(N)c(C#N)c1N)O2 (configuration not stated),-83% (active)
6,C[C@@H](Nc1c(C#N)cnc2ccc(-c3cnc(Cl)c(NS(C)(=O)=O)c3)cc12)c1ccccc1,7.73% (active)
7,Cc1ccc(NC(=O)N[C@@H](Cc2cc(F)cc(F)c2)C(=O)NC2C(=O)N3C[C@H](O)C[C@H]3C(=O)N3CCCC[C@H]3C(=O)N[C@@H](CO)C(=O)N3C[C@H](C)C[C@H]3C(=O)O[C@H]2C)c(F)c1 (some centres not stated),37.7%
8,O=C(NCc1ncc[nH]1)c1ccc(-c2nc3ccc4[nH]ncc4c3c3c2CCCC3)cc1,21.6%
9,CCO/C=N/C1=C(C#N)C(c2ccc(F)cc2)c2sc3c(C)cccc3c2O1 (configuration not stated),12.4%
10,c1cn2c(ccc3nc(-c4cn[nH]c4)c4c(c32)CCCC4)n1,52%
11,O=c1[nH]c2ccccc2cc1CSc1ccccc1Nc1nccc(-c2ccc(Cl)cc2)n1,102%
12,Cn1ccnc1C(=O)/C=C/c1ccc(NC(=O)c2c(F)c(F)c(F)c(F)c2F)cc1,106%
13,Cc1noc(C)c1CSc1nc2ccccc2n1-c1ccccc1,86.4%
14,Cn1cc(CNc2nc3ccc(OC/C(=C/F)CN)cc3o2)ccc1=O,110%
15,CC(C)(C)CC(C)(C)n1nnnc1C(Nc1nccs1)c1cc2cccc3ccc4cccc1c4c32 (configuration not stated),107%
16,COc1ccc(/C(N)=N/C(N)=N/c2nc3ccccc3s2)cc1,81%
17,COc1ccc(-c2nn(-c3ccc(S(C)(=O)=O)cc3)cc2/C=N/O)cc1,107%
18,CCOc1cccc(-c2nc3sccn3c2-c2ccnc(S(C)(=O)=O)n2)c1,0.125% (active)
19,O=C(c1ccc(Cl)cc1)C1[C@H](c2ccc(Cl)cc2)[C@@H](c2ccccc2)NC12C(=O)Nc1ccccc12 (some centres not stated),65.1%
